Measurements from PubChem BioAssay AID1159580 (chemical genetic matrix, 2015).
Several values for one entry are separate records, joined by “and”; a condition that tells them apart may be missing. Identical values can stand only once. About 2,000 (36%) of roughly 5,500 compounds were called active. Another 18% or so got no clear call; they are omitted. No stated cut-off is given here; in the data, active means normalized growth mostly below about 0.91 (no sharp cut-off); inconclusive means no clear call, values can overlap the other calls; inactive means mostly above about 0.92. Some of the results follow.

Assay: chemical genetic growth profiling, strain panel (AID 1159580);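 further: tested at 20 µM; growth read once vehicle control cultures reached saturation at 30 °C; 1 = growth at the plate median or of vehicle wells; lower values mean less growth of the strain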
Settings: S. cerevisiae deletion strains, growth OD

Measured: normalized growth

O=C(O)C1=C[C@@H](O)[C@@H](O)[C@H](O)C1
inactive: locus YAL013W, strain DEP1, hits give low values 1.02 | locus YAL021C, strain ccr4, hits give low values 1 | locus YAL026C, strain drs2, hits give low values 0.978 | locus YAL030W, strain snc1, hits give low values 0.969 | locus YBL061C, strain skt5, hits give low values 0.974 | locus YBR009C, strain hhf1, hits give low values 0.988 | locus YBR021W, strain FUR4, hits give low values 1.02 | locus YBR023C, strain chs3, hits give low values 0.988 | locus YBR171W, strain sec66, hits give low values 0.985 | locus YBR229C, strain ROT2, hits give low values 1.01 | locus YBR231C, strain swc5, hits give low values 0.98 | locus YBR279W, strain paf1, hits give low values 0.977 | locus YCL011C, strain gbp2, hits give low values 0.99 | locus YCL016C, strain dcc1, hits give low values 0.987 | locus YCL029C, strain bik1, hits give low values 1.01 | locus YCL061C, strain MRC1, hits give low values 0.989 | locus YCL069W, strain vba3, hits give low values 0.977 | locus YCR088W, strain abp1, hits give low values 0.974 | locus YDL005C, strain med2, hits give low values 0.976 | locus YDL035C, strain GPR1, hits give low values 1.04 | locus YDL040C, strain nat1, hits give low values 0.987 | locus YDL074C, strain BRE1, hits give low values 1.07 | locus YDL101C, strain DUN1, hits give low values 1.03 | locus YDL134C, strain PPH21, hits give low values 0.999 | locus YDL185W, strain tfp1, hits give low values 1.01 | locus YDL192W, strain arf1, hits give low values 1.02 | locus YDR001C, strain nth1, hits give low values 0.975 | locus YDR069C, strain doa4, hits give low values 0.97 | locus YDR101C, strain arx1, hits give low values 1.04 | locus YDR137W, strain rgp1, hits give low values 0.977 | locus YDR150W, strain NUM1, hits give low values 1.02 | locus YDR159W, strain sac3, hits give low values 0.979 | locus YDR162C, strain NBP2, hits give low values 1.01 | locus YDR195W, strain ref2 0.946 | locus YDR297W, strain sur2, hits give low values 0.963 | locus YDR318W, strain mcm21, hits give low values 0.999 | locus YDR334W, strain swr1, hits give low values 0.966 | locus YDR335W, strain msn5, hits give low values 0.976 | locus YDR388W, hits give low values 1.01 | locus YDR392W, strain spt3, hits give low values 1.04 | locus YDR502C, strain sam2, hits give low values 1.01 | locus YEL003W, strain gim4, hits give low values 0.979 | locus YEL037C, strain rad23, hits give low values 0.971 | locus YEL061C, strain CIN8 (second series), hits give low values 0.973 | locus YEL061C, strain CIN8, hits give low values 1.01 | locus YER015W, strain faa2, hits give low values 0.988 | locus YER016W, strain bim1, hits give low values 0.977 | locus YER110C, hits give low values 1.01 | locus YER111C, strain swi4, hits give low values 0.967 | locus YER155C, strain BEM2 (second series), hits give low values 0.958 | locus YER155C, strain BEM2, hits give low values 1.01 | locus YER167W, strain BCK2, hits give low values 1.01 | locus YFR010W, strain ubp6, hits give low values 0.964 | locus YGL078C, strain dbp3, hits give low values 1.01 | locus YGL086W, strain mad1, hits give low values 1.07 | locus YGL167C, strain pmr1, hits give low values 0.977 | locus YGL173C, strain kem1, hits give low values 0.974 | locus YGL227W, strain vid30, hits give low values 0.986 | locus YGL240W, strain doc1, hits give low values 0.988 | locus YGL248W, strain PDE1, hits give low values 1.03 | locus YGL253W, strain hxk2, hits give low values 0.984 | locus YGR135W, strain pre9, hits give low values 1.02 | locus YGR252W, strain gcn5, hits give low values 0.931 | locus YHR013C, strain ard1, hits give low values 0.949 | locus YHR027C, strain rpn1, hits give low values 0.968 | locus YHR030C, strain SLT2, hits give low values 1.01 and 0.984 | locus YHR079C, strain IRE1 (second series), hits give low values 1.01 | locus YHR079C, strain IRE1, hits give low values 0.972 | locus YHR094C, strain hxt1, hits give low values 0.993 | locus YHR129C, strain ARP1, hits give low values 1.02 | locus YHR142W, strain chs7, hits give low values 0.995 | locus YHR200W, strain rpn10, hits give low values 0.996 | locus YIL066C, strain RNR3, hits give low values 1.02 | locus YIL073C, strain SPO22, hits give low values 1.08 | locus YIL125W, strain kgd1, hits give low values 1.03 | locus YIR030C, strain dcg1, hits give low values 0.999 | locus YJL092W, strain hpr5, hits give low values 0.976 | locus YJL095W, strain BCK1 (second series), hits give low values 0.978 | locus YJL095W, strain BCK1, hits give low values 1.04 and 0.998 | locus YJL115W, strain asf1, hits give low values 0.952 | locus YJL129C, strain trk1, hits give low values 0.981 | locus YJL134W, strain LCB3, hits give low values 1.01 | locus YJL154C, strain vps35, hits give low values 0.983 | locus YJL164C, strain tpk1, hits give low values 0.981 | locus YJL166W, strain qcr8, hits give low values 0.974 | locus YJL168C, strain set2, hits give low values 1.01 | locus YJL187C, strain SWE1 (second series), hits give low values 1.04 | locus YJL187C, strain SWE1, hits give low values 0.976
